From PubChem
miR-21 reporter: qHTS Assay for Modulators of miRNAs and/orActivators of miR-21; HeLa miR-21 FLuc reporter, luciferase, 48 h; Potency, µM (series often up to 38.3 µM), inactives show at the top dose activity change, positive = activation, actives largely listed as activators; 340,000 tested, under 10 active;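 further: % of control where 0% means no effect; miR-21 action dims this reporter so a rising signal means less miR-21 action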
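HeLa miR-21-FLuc reporter line, endogenous miR-21; 2000 cells/well in DMEM/10% FBS; compound titration up to ~40uM final, 48 h, 37 degree Celsius; luciferase detection reagent, 15 min lysis, CCD luminescence.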
uPA surface inh: qHTS for Inhibitors of Cell Surface uPA Generation | Potency, µM (titrated, usually from 38.3 µM), for inactives: top-dose activity change, negative = inhibition, usual class: inhibitors | hit rate 0.31% among 330,000 | AID 540303, 2011 | cell surface uPA generation assay, qHTS; active means well fitted inhibition curve with a large enough effect; inconclusive means small, poorly fitted or top-dose-only effect; inactive means no such curve, though single readings can be large or run the other way; tested in mouse RAW 264.7 cells; further: potency means the concentration at half of the fitted maximal effect; on the % scale 0 is the no-effect control and ±100 the full control effect; nearly all actives have a fitted effect of over 55% in size
DT40 TDP1 CPT: qHTS for Inhibitors of human tyrosyl-DNA phosphodiesterase 1 (TDP1): qHTS in cells in presence of CPT; AID 686979, 2013; chicken DT40 Tdp1-/-;hTDP1 cells + 20 nM CPT, ATP luminescence, 48 h; Potency, µM (doses to about 46.2 µM), for the others: at the top dose activity change, negative = growth inhibition, usual class: inhibitors; hit rate 12% among 420,000; further: potency means the concentration at half of the fitted maximal effect; on the % scale 0 is the no-effect control and ±100 the full control effect; nearly all actives have a fitted effect of over 55% in size
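Cell growth measured by CellTiter-Glo luminescence after a minimum 48 h, 37 C compound exposure with 20 nM CPT in Tdp1-knockout DT40 cells stably expressing hTDP1, seeded 400/well; qHTS titration format.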
DT40 TDP1 no CPT: qHTS for Inhibitors of human tyrosyl-DNA phosphodiesterase 1 (TDP1): qHTS in cells in absence of CPT; DT40 Tdp1-/- hTDP1 cells, no CPT, ATP luminescence, 48 h; hit rate 15% among 420,000; Potency, µM (series often up to 46.2 µM), without a hit: at the highest dose activity change, negative = growth inhibition, actives largely listed as inhibitors; further: potency means the concentration at half of the fitted maximal effect; on the % scale 0 is the no-effect control and ±100 the full control effect; nearly all actives have a fitted effect of over 55% in size
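Chicken DT40 Tdp1-/- cells stably complemented with human TDP1 were seeded at 400 cells/well with DMSO in place of 20 nM camptothecin. After compound pinning, cells grew at least 48 hr at 37 °C; viability read by CellTiter-Glo luminescence.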
TDP1 inh: qHTS Assay for Inhibitors of Tyrosyl-DNA Phosphodiesterase (TDP1); Tyrosyl-DNA phosphodiesterase 1 (Homo sapiens), Q9NUW8; recombinant TDP1, AlphaScreen DNA substrate cleavage; Potency, µM (top dose mostly 130 µM), without a hit: at the highest dose activity change, negative = inhibition, usual class: inhibitors; hit rate 0.28% among 350,000; AID 485290, 2010; further: potency means the concentration at half of the fitted maximal effect; on the % scale 0 is the no-effect control and ±100 the full control effect; nearly all actives have a fitted effect of over 40% in size
Target sequence (Q9NUW8 whole entry, looked up): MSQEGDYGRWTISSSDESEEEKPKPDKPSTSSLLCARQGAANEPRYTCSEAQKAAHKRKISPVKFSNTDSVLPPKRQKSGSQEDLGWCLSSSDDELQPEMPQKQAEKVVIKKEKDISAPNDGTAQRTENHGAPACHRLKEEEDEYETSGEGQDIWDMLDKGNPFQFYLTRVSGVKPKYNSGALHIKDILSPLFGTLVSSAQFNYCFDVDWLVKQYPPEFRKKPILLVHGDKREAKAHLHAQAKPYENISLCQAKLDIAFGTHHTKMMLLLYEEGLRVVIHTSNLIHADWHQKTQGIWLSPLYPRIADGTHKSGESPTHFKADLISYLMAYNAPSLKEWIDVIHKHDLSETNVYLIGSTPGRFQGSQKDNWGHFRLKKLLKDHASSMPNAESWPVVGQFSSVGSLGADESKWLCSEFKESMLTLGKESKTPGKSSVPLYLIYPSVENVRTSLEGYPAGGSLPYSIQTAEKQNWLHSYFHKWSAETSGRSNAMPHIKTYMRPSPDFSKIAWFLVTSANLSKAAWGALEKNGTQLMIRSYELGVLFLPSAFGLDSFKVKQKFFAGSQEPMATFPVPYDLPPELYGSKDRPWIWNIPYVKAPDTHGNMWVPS
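Compounds were preincubated with Tdp1 (1 nM final) for 15 min at room temperature before substrate (15 nM final) started a 5 min reaction; beads (10 ug/ml final) were then added for 10 min before AlphaScreen detection.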
Numbers without * were called inactive; u = inconclusive; x = no result shown; [ ] = another dose, or the depositor's remark. Rows were chosen to be rich in hits. Some 16% of all compounds tested hit in one or more screens of this group. Unless noted, the call rests on the fitted dose curve; in most records, active means well fitted curve in the direction sought with a large enough effect; inconclusive means small, poorly fitted or top-dose-only effect, or another doubt; inactive means no such curve, though single readings can be large; an effect the other way counts as inactive or inconclusive.

SMILES	miR-21 reporter	uPA surface inh	DT40 TDP1 CPT	DT40 TDP1 no CPT	TDP1 inh
CCc1ccc(-c2cc(C)no2)cc1S(=O)(=O)Nc1cc(OC)c(OC)c(OC)c1	19%	x	16µM*	16µM*	8%
Cn1nnnc1SCCCNCc1cc(Cl)ccc1OCc1ccccc1F	20%	x	21µM*	8.2µM*	-3%
COc1cccc(Cn2c(C3CC3)nc3ccc(NC(=O)c4ccco4)cc3c2=O)c1	-9%	x	x	x	5%
CCN(CC)C(=O)c1cccc(-c2csc(C(O)c3ccc(OC)cc3)n2)c1 (stereo not drawn)	x	x	16µM*	18µM*	x
O=S(=O)(c1cccc(-c2nc3n(n2)Cc2ccccc2-3)c1)N1CCCCC1	1%	0%	u	u	6%
C/C(=N\NC(=O)c1c(Cl)c(C)nn1C)c1ccc(NC(=O)c2ccncc2)cc1	-5%	-6%	u	18µM*	5%
O=C(Nc1cc(-c2ccccc2)sc1C(=O)O)c1cccc(F)c1	12%	4%	u	15µM*	-3%
Cc1ccc(NC(=O)CSc2nnc(CNC(=O)c3ccco3)n2C)cc1C	x	-17%	-11%	3%	x
Cc1cc(C)cc(NC(=O)COC(=O)c2cc(=O)[nH]c(=O)[nH]2)c1	1%	4%	4%	14%	4%
Cc1ccc(NC(=O)c2oc3ccccc3c2COC(C)C)cc1S(=O)(=O)N1CCOCC1	x	0%	18µM*	23µM*	0%
CCC(CC)C(=O)c1c[nH]c(C(=O)N2CCN(c3ccccc3F)CC2)c1	-5%	-3%	10%	0%	0%
CN1CCc2nc3sc(C(=O)Nc4c(F)cccc4F)c(N)c3cc2C1	-13%	x	u	u	6%
COc1ccc(OC)c(/C=C/C(=O)Nc2ccc3c(c2)CCC3)c1	-40%	10%	u	u	8%
CC(=O)NC1=NN(C(C)=O)C(C)(CS(=O)(=O)c2ccc(C)c(C)c2)S1 (stereo not drawn)	-4%	5%	8%	-1%	-2%
COc1cc(S(=O)(=O)Nc2ccccc2C(=O)N2CCCC2)ccc1NC(C)=O	x	-10%	-15%	-2%	-7%
O=C(CSc1nnnn1C1CCCC1)Nc1ccccc1F	-21%	-15%	-22%	-3%	x
Cc1cccc(-c2nc3c(c(SCC(N)=O)n2)CCCC3)c1	-4%	-5%	-8%	-23%	2%
Cc1cc(NCc2ccccn2)n2nc(C)c(-c3ccccc3)c2n1	26%	-4%	0.052µM*	0.046µM*	10%
COc1ccccc1/C=C/C(=O)Nc1ccc2c(c1)OCCO2	-8%	4µM*	8.2µM*	10µM*	7%
O=c1nc(N/N=C/C=C/c2ccccc2)cn[nH]1	-38%	3%	u	8.2µM*	5%
Cc1ccc2nc(-c3cccs3)c(Nc3c(C)cccc3C)n2c1	-1%	x	23µM*	26µM*	10%
Cc1ccc(OCC(=O)Nc2ccc(N3CCN(C(=O)c4ccco4)CC3)cc2)cc1	1%	-8%	u	23µM*	3%
COc1ccc(N)cc1-n1c(C)ccc1C	-21%	-14%	7.3µM*	-24%	7%
CNC[C@H]1OCCCC[C@H](C)Oc2ccc(NC(=O)CCCN(C)C)cc2C(=O)N([C@H](C)CO)C[C@@H]1C	x	x	-22%	-30%	x
CSCCC(C(=O)N1CC2(C)CC1CC(C)(C)C2)N1C(=O)c2ccccc2C1=O (stereo not drawn)	-9%	4%	u	u	3%
Cc1cc(C)cc(NC(=O)Nc2ccccc2OCc2cc(=O)n3ccccc3n2)c1	-6%	x	u	u	5%
